Source: PubChem BioAssay (NCATS)
Results filed as inconclusive are left out. A call without a number means that no potency is given here. The source made the active and inactive calls. Unless noted, the call rests on the fitted dose curve; in most records, active means well fitted curve in the direction sought with a large enough effect; inconclusive means small, poorly fitted or top-dose-only effect, or another doubt; inactive means no such curve, though single readings can be large; an effect the other way counts as inactive or inconclusive.

Key:
[1] = target: Glucagon-like peptide 1 receptor (Homo sapiens) (UniProt P43220); test: qHTS of GLP-1 Receptor Agonists: LOPAC Validation (AID 624148);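 further: higher luminescence signal means agonism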
Chain of Glucagon-like peptide 1 receptor (Homo sapiens) (P43220 whole entry, looked up): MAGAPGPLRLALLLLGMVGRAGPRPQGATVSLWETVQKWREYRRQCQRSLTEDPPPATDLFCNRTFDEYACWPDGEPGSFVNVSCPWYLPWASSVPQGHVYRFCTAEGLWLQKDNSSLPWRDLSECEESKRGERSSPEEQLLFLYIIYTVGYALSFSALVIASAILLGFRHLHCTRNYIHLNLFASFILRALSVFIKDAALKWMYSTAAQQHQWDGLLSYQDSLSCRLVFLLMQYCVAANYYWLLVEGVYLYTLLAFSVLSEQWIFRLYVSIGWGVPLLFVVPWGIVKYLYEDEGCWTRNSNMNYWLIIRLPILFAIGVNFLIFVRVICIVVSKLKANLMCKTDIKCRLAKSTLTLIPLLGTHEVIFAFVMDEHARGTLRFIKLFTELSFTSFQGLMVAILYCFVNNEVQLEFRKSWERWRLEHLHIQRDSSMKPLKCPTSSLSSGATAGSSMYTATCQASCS
Outline: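 HEK293 cells stably co-expressing a cAMP-responsive luciferase reporter and a hypersensitive GLP-1R were plated 12 h at 37 °C and exposed to compounds for 4-6 hr at 37 °C, 5% CO2. Luminescence was read 12 min after adding detection reagent.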

[2] = qHTS of Nrf2 Activators: LOPAC Validation (AID 624149)
Outline: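 Luciferase signal from ARE activation, read with Steady-Glo after 30 min at room temperature. Compounds were pin-transferred onto AREc32_Fluc cells (1000/well, OPTI-MEM/5% FBS, seeded overnight) and left 24 hr at 37 deg C.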

[3] = HTS Assay for Allosteric Antagonists of the Human D2 Dopamine Receptor: Hit Validation in HTRF (AID 624455);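 further: stable D1 dopamine receptor cell line scored for blocking the D1 response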
Outline: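 Inhibition of the D1-mediated response was measured by HTRF. Cells used were a line stably expressing the D1 dopamine receptor.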

[4] = target: Voltage-gated inwardly rectifying potassium channel KCNH2 (Homo sapiens) (UniProt Q12809); test: qHTS Assay for Small Molecule Inhibitors of the Human hERG Channel Activity (AID 588834);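 further: lower thallium flux fluorescence means stronger hERG block; nearly all actives have a fitted effect of over 50% in size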; further: potency means the concentration at half of the fitted maximal effect
Chain of Voltage-gated inwardly rectifying potassium channel KCNH2 (Homo sapiens) (Q12809 whole entry, looked up): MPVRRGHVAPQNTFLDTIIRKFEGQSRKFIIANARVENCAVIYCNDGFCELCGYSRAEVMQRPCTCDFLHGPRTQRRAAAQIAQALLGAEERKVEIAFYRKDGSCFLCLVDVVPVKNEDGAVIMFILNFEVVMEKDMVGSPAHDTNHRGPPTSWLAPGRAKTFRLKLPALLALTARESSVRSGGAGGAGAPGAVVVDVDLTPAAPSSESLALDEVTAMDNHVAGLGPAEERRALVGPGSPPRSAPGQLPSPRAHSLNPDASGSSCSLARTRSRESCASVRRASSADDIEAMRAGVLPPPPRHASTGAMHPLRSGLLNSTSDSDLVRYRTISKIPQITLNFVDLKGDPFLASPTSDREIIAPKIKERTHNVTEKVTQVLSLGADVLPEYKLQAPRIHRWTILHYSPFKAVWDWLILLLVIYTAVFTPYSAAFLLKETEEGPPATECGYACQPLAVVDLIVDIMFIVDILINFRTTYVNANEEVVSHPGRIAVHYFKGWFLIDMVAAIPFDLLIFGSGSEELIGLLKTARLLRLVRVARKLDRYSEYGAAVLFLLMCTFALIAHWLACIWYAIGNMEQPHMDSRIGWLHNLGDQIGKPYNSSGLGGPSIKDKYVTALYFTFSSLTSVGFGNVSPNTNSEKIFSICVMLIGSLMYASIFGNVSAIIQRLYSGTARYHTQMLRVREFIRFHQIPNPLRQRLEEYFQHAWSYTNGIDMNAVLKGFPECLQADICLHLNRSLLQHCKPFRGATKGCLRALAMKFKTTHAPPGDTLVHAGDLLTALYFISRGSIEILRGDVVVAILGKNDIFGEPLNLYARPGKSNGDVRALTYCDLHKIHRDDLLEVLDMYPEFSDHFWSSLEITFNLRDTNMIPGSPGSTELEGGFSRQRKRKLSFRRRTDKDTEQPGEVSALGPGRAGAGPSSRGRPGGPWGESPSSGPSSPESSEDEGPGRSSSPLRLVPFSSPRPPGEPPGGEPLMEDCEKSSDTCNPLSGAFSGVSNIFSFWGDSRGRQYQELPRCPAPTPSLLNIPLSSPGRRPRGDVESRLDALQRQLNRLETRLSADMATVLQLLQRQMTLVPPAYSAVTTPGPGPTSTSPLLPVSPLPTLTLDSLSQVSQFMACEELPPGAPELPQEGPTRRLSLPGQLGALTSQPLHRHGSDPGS
Outline: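 Homogeneous FluxOR thallium flux assay using hERG-expressing U2OS cells (BacMam). Compound treatment about 10 minutes preceded stimulation; reduced fluorescence taken as channel block.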

[5] = qHTS Assay for Identification of Small Molecule Antagonists for NFkB Signaling Pathway. (AID 624479; calls by dose curve;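 further: pathway stimulated with TNF alpha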; further: potency means the concentration at half of the fitted maximal effect)
[6] = Cell Proliferation Assay against the TMD8 Cell Line (AID 651645); settings: TMD8 DLBCL cell line proliferation/viability; at 46.1 µM (top of the series) unless noted;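 further: cells exposed to compound for 48 h before reading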
Outline: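 Cell viability of the ABC DLBCL line TMD8 is measured by CellTiter-Glo luminescence following a 48-hour incubation with compound. Percent activity uses DMSO as 100% and 9.2 uM bortezomib (final) as 0%.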

[7] = Cell Proliferation Assay against the HBL1 Cell Line (AID 651646); settings: HBL1 DLBCL cells; at 46.1 µM (top of the series) unless noted;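 further: cells exposed to compound for 48 h before reading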
Outline: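 After a 48 h incubation of 500 HBL1 cells/well in phenol red-free RPMI plus 5% FBS, relative luciferase units from CellTiter-Glo gave percent activity against DMSO and 9.2 uM bortezomib (final) controls.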

[8] = target: Luciferin 4-monooxygenase (Photinus pyralis) (UniProt P08659); test: Biochemical firefly luciferase enzyme assay for NPC (AID 624030);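 further: purified P. pyralis luciferase at 10 nM with luciferin and ATP substrate; nearly all actives have a fitted effect of over 70% in size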
Chain of Luciferin 4-monooxygenase (Photinus pyralis) (P08659 whole entry, looked up): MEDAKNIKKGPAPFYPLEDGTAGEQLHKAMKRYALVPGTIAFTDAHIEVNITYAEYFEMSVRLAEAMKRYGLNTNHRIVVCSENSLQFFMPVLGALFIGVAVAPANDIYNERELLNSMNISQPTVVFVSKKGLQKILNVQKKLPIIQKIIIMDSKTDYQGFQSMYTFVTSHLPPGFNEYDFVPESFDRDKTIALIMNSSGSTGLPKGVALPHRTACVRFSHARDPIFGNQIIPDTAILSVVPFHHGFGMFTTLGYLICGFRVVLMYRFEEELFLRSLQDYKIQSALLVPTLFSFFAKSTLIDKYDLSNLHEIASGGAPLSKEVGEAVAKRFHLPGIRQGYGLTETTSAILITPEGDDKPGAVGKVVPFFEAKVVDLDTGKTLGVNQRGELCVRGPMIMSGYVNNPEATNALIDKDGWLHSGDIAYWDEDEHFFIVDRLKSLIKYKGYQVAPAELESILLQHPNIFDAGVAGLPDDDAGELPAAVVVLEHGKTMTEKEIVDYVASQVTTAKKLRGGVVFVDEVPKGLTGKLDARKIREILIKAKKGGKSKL
Outline: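 Counter-screen for direct inhibition of the luciferase enzyme by approved-drug library compounds, run at 10 nM enzyme in 50 mM Tris acetate (final). Luminescence was read within 5 min of enzyme-buffer addition and normalized to PTC124 versus DMSO (0%).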

[9] = Cytotoxicity counterscreen for NFkB agonists and antagonists (AID 624476); further: potency means the concentration at half of the fitted maximal effect
[10] = target: Glutaminase kidney isoform, mitochondrial (Homo sapiens) (UniProt O94925); test: qHTS for Inhibitors of Glutaminase (GLS): LOPAC Validation (AID 624146); further: nearly all actives have a fitted effect of over 60% in size; further: potency means the concentration at half of the fitted maximal effect
Chain of Glutaminase kidney isoform, mitochondrial (Homo sapiens) (O94925 whole entry, looked up, canonical isoform): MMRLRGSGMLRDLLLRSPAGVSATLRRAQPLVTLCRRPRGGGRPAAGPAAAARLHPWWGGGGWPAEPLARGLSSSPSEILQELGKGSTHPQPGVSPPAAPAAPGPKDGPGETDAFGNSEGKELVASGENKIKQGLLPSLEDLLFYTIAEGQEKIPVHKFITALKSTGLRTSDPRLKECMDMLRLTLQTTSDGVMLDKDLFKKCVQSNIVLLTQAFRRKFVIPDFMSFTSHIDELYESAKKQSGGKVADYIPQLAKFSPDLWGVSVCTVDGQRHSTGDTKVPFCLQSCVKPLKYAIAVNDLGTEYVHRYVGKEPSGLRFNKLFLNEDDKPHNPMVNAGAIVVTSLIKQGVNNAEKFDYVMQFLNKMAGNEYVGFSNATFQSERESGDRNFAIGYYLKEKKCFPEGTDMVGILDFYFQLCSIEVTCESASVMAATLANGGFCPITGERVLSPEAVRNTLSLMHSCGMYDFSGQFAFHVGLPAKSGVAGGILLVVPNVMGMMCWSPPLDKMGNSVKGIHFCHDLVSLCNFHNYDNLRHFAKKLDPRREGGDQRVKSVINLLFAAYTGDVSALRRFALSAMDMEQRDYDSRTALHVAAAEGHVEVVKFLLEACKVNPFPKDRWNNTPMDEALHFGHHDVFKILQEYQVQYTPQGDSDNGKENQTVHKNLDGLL
Outline: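 hKGA in 45 mM KH2PO4 (pH 8.2), 0.02% Tween-20 with compound, then 1mM L-Glutamine (stock as added) plus glutamate oxidase/HRP/Amplex red coupling mix. Fluorescence read initially and after 30 min at RT; signal change reflects glutamate formation.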

[11] = S16 Schwann cell viability assay (CellTiter-Glo assay) (AID 624031);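 further: native untransfected S16 rat Schwann cells; cellular ATP luminescence as a viability measure; nearly all actives have a fitted effect of over 70% in size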
Outline: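 Rat S16 Schwann cells without reporter constructs received compound or DMSO for 24 h at 37 °C under 5% CO2. Cellular ATP was then quantified by CellTiter-Glo luminescence, with vehicle wells defined as 0% activity and cell-free wells as reference.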

[12] = S16 Schwann cell PMP22 intronic element firefly luciferase assay (AID 624032); further: nearly all actives have a fitted effect of over 30% in size
Outline: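 Rat S16 Schwann cells stably carrying a PMP22 intronic element-driven Fluc reporter were seeded overnight, then exposed to compounds for 24 h at 37 °C. Luminescence was normalized to PTC124 (positive control) and DMSO (0% activity).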

O=C(CCc1ccc(O)cc1)c1c(O)cc(O)cc1O
outcome [1]: inactive | outcome [2]: inactive | outcome [3]: inactive

S=c1nc[nH]c2nc[nH]c12
Potency [4]: inactive | Potency [5]: inactive | viability (% of control) [6]: 39.5% [at 92.2 µM] | viability, percent of control [7]: 54.4% [at 92.2 µM]

Cc1ccc(Nc2nccc(N(C)c3ccc4c(C)n(C)nc4c3)n2)cc1S(N)(=O)=O
Potency [8]: inactive | Potency [9]: inactive | Potency [5]: 16.8 µM (active) | viability (% of control) [6]: 13.2% | viability, percent of control [7]: 35.9%

NC(=O)Cc1cccc(C(=O)c2ccccc2)c1N
Potency [8]: inactive

COc1cc2c(N3CCN(C(=O)Nc4ccc(OC(C)C)cc4)CC3)ncnc2cc1OCCCN1CCCCC1
Potency [8]: inactive | Potency [5]: inactive | viability (% of control) [6]: 19.9% | viability, percent of control [7]: 15.5%

CN(C)CCCC1(c2ccc(F)cc2)OCc2cc(C#N)ccc21 (configuration not stated)
Potency [10]: inactive | outcome [1]: inactive | outcome [2]: inactive | outcome [3]: inactive

COc1cc2nc(N3CCN(C(=O)C4CCCO4)CC3)nc(N)c2cc1OC (configuration not stated)
Potency [10]: inactive | outcome [1]: inactive | outcome [2]: inactive | outcome [3]: inactive

CC1(C)C(=O)N(CCN2CCC(C(=O)c3ccc(F)cc3)CC2)c2ccccc21
Potency [4]: 0.891 µM (active) | outcome [1]: inactive | outcome [2]: inactive | outcome [3]: inactive

C[C@H](Cc1ccc(O)c(O)c1)[C@@H](C)Cc1ccc(O)c(O)c1
Potency [10]: 0.631 µM (active) | outcome [1]: inactive | outcome [2]: inactive | outcome [3]: inactive

Cc1cccc(C#Cc2ccccc2)n1
Potency [4]: inactive | outcome [1]: inactive | outcome [3]: inactive | Potency [9]: inactive | Potency [5]: inactive | viability (% of control) [6]: 116% | viability, percent of control [7]: 102%

C=CCc1cc(OC)c(O)c(C(=O)NCCO)c1
Potency [8]: inactive | Potency [11]: inactive | Potency [12]: inactive

CCN(CC)CCOc1ccc(Nc2ncc3cc(-c4c(Cl)cccc4Cl)c(=O)n(C)c3n2)cc1
Potency [9]: 2.35 µM (active) | Potency [5]: 7.49 µM (active) | viability (% of control) [6]: 0.582% | viability, percent of control [7]: 1.36%
